# Measurements published in PubChem BioAssay AID652141 (The Scripps Research Institute Molecular Screening Center, 2013).
# Hit rate of the full screen: of about 5,600 compounds, about 4,500 (80%) were called active. Rule as the data show it: active = inhibition above about 10%; inactive = the rest. The set was probably picked from earlier hits. Not all results are given here.
# Test: GDH-TPI coupling enzyme inhibitors, artefact control for M. tuberculosis FBA inhibitor project, biochemical, fluorescence, high throughput (AID 652141)
# Details: GDH-TPI coupled enzyme counterscreen, at 1 µM, active compounds read high
row,SMILES,inhibition
1,Nc1nc2n(n1)C(c1ccco1)CC(c1ccc(Cl)c(Cl)c1)N2 (centres undefined),199% (active)
2,Cc1ccc(-c2nc3ccccc3c(=O)n2-c2ccc(Br)cn2)cc1,98.6% (active)
3,CCCCOc1ccc(-c2nnc(-c3ccco3)o2)cc1,140% (active)
4,CN(C)CCCNC(=O)c1ccc2[nH]c3ccccc3c2c1,96.7% (active)
5,CC1(C(=O)NCc2ccc(F)c(F)c2)Cc2c(-c3ccc4c(c3)OCO4)ccnc2O1 (centres undefined),108% (active)
6,COC(=O)COc1cc(C)cc2oc(=O)c3c(c12)CCCC3,105% (active)
7,O=C(NCCN1CCOCC1)c1cc(-c2cccs2)nc2ccccc12,-3.18% (inactive)
8,CN(C)S(=O)(=O)c1ccc(N/C=C(\[N+](=O)[O-])S(=O)(=O)c2ccccc2)cc1,-5.04% (inactive)
9,Nc1ccccc1-c1nc2ccncc2[nH]1,0.69% (inactive)
10,C#Cc1cc(N2CCN(C(=O)c3ccoc3)CC2)n2nc(-c3cccc(Cl)c3)cc2n1,73.9% (active)
11,CCOc1ccc2nc(Nc3nc4ccc(NC(C)=O)cc4s3)sc2c1,13.8% (active)
12,OC[C@@H]1CN(Cc2cccs2)C[C@H](n2cnc3c(Nc4ccccc4)ncnc32)O1,64.2% (active)
13,COCc1cc(=O)[nH]c2cc(NC(=O)C(F)(F)F)c(C)cc12,67.2% (active)
14,COc1ccc2nc(-c3ccccn3)ccc2c1,93.8% (active)
15,Cc1cc(=O)oc2c3c(cc(OCC(=O)NCC(O)c4ccccc4)c12)OC(C)(C)CC3 (centres undefined),46.9% (active)
16,Cc1c(OC(C)C(=O)N[C@@H](Cc2ccccc2)C(=O)O)ccc2c3c(c(=O)oc12)CCCC3 (some centres undefined),-2.05% (inactive)
17,CCc1ccc(-c2cc(C(=O)NCc3ccco3)c3ccccc3n2)s1,-5.16% (inactive)
18,O=C(Nc1cccc2ccccc12)N1CCC2(CC1)OCCO2,93.7% (active)
19,COc1cccc(NC(=O)CN(C)C(=O)/C=C/c2cc(OC)ccc2OC)c1,82.6% (active)
20,Cc1cc(C)nc(SCc2cn3c(C)cc(C)nc3n2)n1,69.3% (active)
21,CCOC(=O)c1[nH]c2ccc(OC)cc2c1NC(=O)N1CCOCC1,100% (active)
22,COc1ccc(C2CC(c3cccs3)=NN2c2ccc(F)cc2)cc1OC (centres undefined),71.1% (active)
23,CCCc1nc2oc3c(=O)[nH]cnc3c2c2c1COC(C)(C)C2,101% (active)
24,Cc1nc(NCCN)c(C#N)c2c1COC(C)(C)C2,76.9% (active)

row,SMILES,inhibition
1,Cc1cc(=O)n2[nH]c(-c3cccc(Cl)c3)cc2n1,82.4% (active)
2,CC(C)Cn1c(N)c(C(=O)NCc2cccs2)c2nc3ccccc3nc21,29.6% (active)
3,Cc1cc(C)cc(NC(=O)CSc2ccccc2)c1,58.2% (active)
4,COc1ccc2oc(=O)c(C(=O)NCc3ccccn3)cc2c1,-4.05% (inactive)
5,COc1ccc(NC(=O)N2CCC(Cc3ccccc3)CC2)cc1,23.6% (active)
6,COCCN(CCOC)c1nc(N)c2c(N)nc3c(c2c1C#N)CC(=O)N3Cc1ccc(Cl)cc1,79% (active)
7,Oc1ccccc1C1=NN(c2ccccc2)C(c2ccccc2)C1 (centres undefined),84% (active)
8,Cc1noc(C)c1COc1ccc2ccc(=O)oc2c1,42.7% (active)
9,O=C(NCc1cccc(Cl)c1)C1=CC=CN2CCS(=O)(=O)N=C12,-4.53% (inactive)
10,C=CCc1c(C)nc2cc(-c3ccccc3)[nH]n2c1=O,49.2% (active)
11,CC12CCC(C(=O)N3CCN(c4ncccn4)CC3)(c3nc4ccccc4nc31)C2(C)C (centres undefined),143% (active)
12,COc1ccccc1-c1oc2ccccc2c1C#CCCCCO,145% (active)
13,Oc1ccc(Br)cc1C=Nc1ccc2[nH]ncc2c1,51.6% (active)
14,CC1(C)Cc2c(C#N)c(SCc3nc4ccccc4[nH]3)nc(N3CCOCC3)c2CO1,-4.7% (inactive)
15,COc1cccc(NC(=O)CN(C)CC(=O)Nc2ccc3c(c2)CCC3)c1,73.6% (active)
16,COc1cccc2[nH]c(C(=O)NCCc3ccccc3)cc12,"961% [above what the read-out allows, likely interference] (active)"
17,COc1ccccc1NC(=O)COc1ccc(C(=O)OCC(=O)N(C(C)C)C(C)C)cc1OC,-2.75% (inactive)
18,CN(CCOc1ccccc1)C(=O)c1cc(-c2ccco2)nc2ccccc12,-2.35% (inactive)
19,Cc1nc2c(-c3ccccc3)c(C)[nH]n2c(=O)c1Cl,81.2% (active)
20,COC(=O)CSc1nc(C)c2ccc(OC)cc2n1,-4.3% (inactive)
21,CCOc1ccc(-c2nnc(-c3ccco3)o2)cc1,65% (active)
22,Cc1ccc(C2Nc3ccccc3C(=O)N2CCN2CCNC2=O)cc1 (centres undefined),-5.86% (inactive)
23,O=C(c1cc(-c2ccc(Cl)s2)nc2ccccc12)N1CCOCC1,83% (active)
24,Cn1c(-c2ccco2)nc2cc3ccccc3cc21,36.5% (active)

row,SMILES,inhibition
1,COc1ccc(-c2oc3ncnc(NCCCO)c3c2-c2ccc(OC)cc2)cc1,39.6% (active)
2,Cc1cnc(C(=O)OCC(=O)N2CCc3ccccc32)cn1,99.3% (active)
3,CCOc1ccccc1C1CC(c2ccccc2)Nc2nc(N)nn21 (centres undefined),132% (active)
4,CCOC(=O)c1cc2cc(C)ccc2[nH]1,42.5% (active)
5,CC(C)n1ncc2c(C(=O)NCc3ccccc3CN(C)C)cc(C3CC3)nc21,108% (active)
6,CCCn1c(=O)c(-c2ccccc2)c(O)c2ccccc21,75.9% (active)
7,CCN1CCN(C(=O)c2cc3cc4ccc(OC)cc4nc3s2)CC1,74.1% (active)
8,CCCc1cc(=O)n2[nH]c(C)c(-c3ccc(Cl)cc3)c2n1,108% (active)
9,COc1ccc(-c2cc(C(=O)Nc3ccccc3O)c3ccccc3n2)cc1,114% (active)
10,CCN1CCc2c(C#N)c(NCc3ccccc3)nc(NCCO)c2C1,139% (active)
11,CCN(C(=O)COC(=O)c1ccc(COc2ccc3c(C)cc(=O)oc3c2)cc1)C1CCS(=O)(=O)C1 (centres undefined),-0.6% (inactive)
12,CCOc1c2ccc(C(=O)NCc3ccc(OC(F)(F)F)cc3)cc2nn1C,79.5% (active)
13,Cc1cc(C)c2c(n1)nn1c(-n3ccnc3)cc(C)nc21,-4.63% (inactive)
14,C=CCn1c(N)c(C(=O)OCC(C)C)c2nc3ccccc3nc21,59.2% (active)
15,O=C(O)Cc1sc(-c2ccc(C(=O)O)cc2)nc1-c1ccccc1,-7.95% (inactive)
16,c1ccc2c(NC3C4CC5CC(C4)CC3C5)nc(N3CCOCC3)nc2c1 (centres undefined),95.8% (active)
17,Cc1ccc(Cn2c(C)nc3c(c2=O)c2nc4ccccc4nc2n3Cc2ccco2)cc1,48.7% (active)
18,Cn1nc(-c2ccc(Cl)cc2)c2cc(C(=O)NCc3ccco3)sc21,33.3% (active)
19,Nc1ccccc1C(=O)NC1CCCCNC1=O (centres undefined),141% (active)
20,CCC(C)N(C(=O)COC(=O)C1C(C(=O)OC)=C(C)NC(C)=C1C(=O)OC)C1CCS(=O)(=O)C1 (centres undefined),111% (active)
21,Cc1ccsc1C(=O)N[C@@H](C)c1nnc2ccccn12,110% (active)
22,CC(C)(C)OC(=O)NNc1c2ccccc2nc2ccccc12,-5.25% (inactive)
23,CCOC(=O)COc1nc(C)cc(C(F)(F)F)c1C#N,36.8% (active)
24,COc1nc(N=C(N)N)nc2c(C)cccc12,83.6% (active)

row,SMILES,inhibition
1,Cc1cc(S(=O)(=O)c2cc3ccc(O)c(C)c3oc2=O)ccc1F,40.8% (active)
2,CCOC(=O)Cc1c(C)nc2c(C#N)c(C)nn2c1C,39.1% (active)
3,COc1ccc(C2NC(=O)c3ccccc3N2)cc1 (centres undefined),122% (active)
4,O=C1CC2(CCCCC2)Oc2ccc(OCC(=O)N3CCOCC3)cc21,0.92% (inactive)
5,COc1ccc2c3c(c(=O)oc2c1OCC(=O)C(C)(C)C)CCCC3,51% (active)
6,CCOC(=O)NN1C(=O)c2ccccc2NC1c1cccc(O)c1 (centres undefined),100% (active)
7,CC(=O)N1CCN(C(=O)c2cc(-c3ccc(Cl)s3)nc3ccccc23)CC1,-3.53% (inactive)
8,CN(C)Cc1c(O)ccc2c(=O)c(-c3ccccc3Cl)coc12,3.78% (inactive)
9,Cn1cc(-c2ccccc2)cc(C#N)c1=O,79.8% (active)
10,COCCCNC(=S)NCCNc1nc2cc(C)c(C)cc2cc1C#N,60.5% (active)
11,COc1ccc(-n2cc(CNC3CCOCC3)c(-c3cccc(F)c3)n2)cc1,15.8% (active)
12,O=C(NCc1ccccc1)c1onc(CSc2nc3ccccc3[nH]2)c1C(=O)NCc1ccccc1,55.8% (active)
13,Cc1nc(COc2cc3oc(=O)cc(C)c3cc2Cl)cs1,171% (active)
14,CN(C)c1ccc(/C=N/NC(=O)C(O)c2ccc(Br)cc2)cc1 (centres undefined),64% (active)
15,CC(C)c1nc(N2CCOCC2)c(C#N)c2c1COC(C)(C)C2,32.5% (active)
16,O=C(Nc1ccc2nccnc2c1)c1ccco1,"515% [above what the read-out allows, likely interference] (active)"
17,O=C(NCCCN1CCOCC1)c1cnn2c(-c3ccccc3)cc(-c3ccccc3)nc12,79.2% (active)
18,O=C(Nc1ncc2c(n1)-c1ccccc1OC2)c1ccc(Cl)cc1,82.3% (active)
19,COc1cc(OC)cc(C(=O)Nc2ccc(-c3nc4ccccc4o3)c(O)c2)c1,135% (active)
20,CCOC(=O)c1c(-c2ccccc2)oc2ccc(OCC(N)=O)cc12,126% (active)
21,Cc1nc2ccc(NC(=O)N3CCC(c4ccccc4)C3)cc2nc1C (centres undefined),70.1% (active)
22,Cc1cc(NC(C)C)n2c(nc3ccccc32)c1C#N,181% (active)
